Measurements: PubChem BioAssay (NCATS)
Results filed as inconclusive are left out. The source made the active and inactive calls. Unless noted, the call rests on the fitted dose curve; in most records, active means well fitted curve in the direction sought with a large enough effect; inconclusive means small, poorly fitted or top-dose-only effect, or another doubt; inactive means no such curve, though single readings can be large; an effect the other way counts as inactive or inconclusive.

What was measured:
[1] = qHTS for Inhibitors of ATXN expression: Validation of Cytotoxic Assay (AID 588349); further: on the % scale 0 is the no-effect control and ±100 the full control effect
Method in brief: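 HEK293 cells were dosed with titrated compounds for 72 hr at 37 degrees C. Viability was read by CellTiter Glo luminescence, with intracellular ATP as the marker of cell survival.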

[2] = target: Ubiquitin carboxyl-terminal hydrolase 1 (Homo sapiens) (UniProt O94782); test: Inhibitors of USP1/UAF1: Pilot qHTS (AID 504865); further: nearly all actives have a fitted effect of over 35% in size; further: potency means the concentration at half of the fitted maximal effect
Chain of Ubiquitin carboxyl-terminal hydrolase 1 (Homo sapiens) (O94782 whole entry, looked up): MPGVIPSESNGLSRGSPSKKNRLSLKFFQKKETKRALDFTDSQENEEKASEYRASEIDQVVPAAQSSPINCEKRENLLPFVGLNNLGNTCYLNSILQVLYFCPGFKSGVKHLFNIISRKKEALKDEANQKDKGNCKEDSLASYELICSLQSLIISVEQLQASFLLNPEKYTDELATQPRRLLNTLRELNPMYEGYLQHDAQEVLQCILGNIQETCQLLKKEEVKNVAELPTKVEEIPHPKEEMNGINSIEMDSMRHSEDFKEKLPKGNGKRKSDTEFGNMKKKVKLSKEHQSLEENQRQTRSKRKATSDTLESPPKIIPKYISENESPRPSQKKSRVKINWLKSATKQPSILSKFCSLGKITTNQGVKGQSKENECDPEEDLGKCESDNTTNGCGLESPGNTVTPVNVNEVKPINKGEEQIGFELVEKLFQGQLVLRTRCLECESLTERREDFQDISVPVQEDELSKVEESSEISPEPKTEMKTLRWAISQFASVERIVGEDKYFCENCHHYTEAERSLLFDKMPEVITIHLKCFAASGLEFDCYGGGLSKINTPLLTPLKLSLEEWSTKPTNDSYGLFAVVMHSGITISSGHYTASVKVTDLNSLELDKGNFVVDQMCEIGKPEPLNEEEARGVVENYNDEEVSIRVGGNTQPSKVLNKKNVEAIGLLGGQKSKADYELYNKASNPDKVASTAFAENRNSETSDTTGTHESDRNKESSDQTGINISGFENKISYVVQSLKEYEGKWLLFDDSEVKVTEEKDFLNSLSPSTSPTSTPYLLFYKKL
Method in brief: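 USP1/UAF1 complex at 1 nM preincubated 15 min at room temperature with compound, then Ub-Rho substrate added at 150 nM final. Fluorescence (480/540 nm) read kinetically in 50 mM HEPES pH 7.8, 0.5 mM EDTA, 1 mM TCEP, 0.1 mg/ml BSA, 0.01% Tween-20.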

[3] = qHTS for Inhibitors of ATXN expression: Validation (AID 588378); further: series mostly up to about 57 µM; on the % scale 0 is the no-effect control and ±100 the full control effect; nearly all actives have a fitted effect of over 75% in size
Method in brief: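 HEK293 cells carrying ATXN2-firefly luciferase reporter, treated with compound 24 h at 37 °C. Viability read first by CellTiter-Fluor (405/525 nm), then reporter expression by Bright-Glo luminescence; controls were a known ATXN2 expression inhibitor and a luciferase inhibitor.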

[4] = target: DNA dC->dU-editing enzyme APOBEC-3G (Homo sapiens) (UniProt Q9HC16); test: qHTS for inhibitors of Vif-A3G interactions: Validation (AID 588379); further: 0% is about no effect
Chain of DNA dC->dU-editing enzyme APOBEC-3G (Homo sapiens) (Q9HC16 whole entry, looked up): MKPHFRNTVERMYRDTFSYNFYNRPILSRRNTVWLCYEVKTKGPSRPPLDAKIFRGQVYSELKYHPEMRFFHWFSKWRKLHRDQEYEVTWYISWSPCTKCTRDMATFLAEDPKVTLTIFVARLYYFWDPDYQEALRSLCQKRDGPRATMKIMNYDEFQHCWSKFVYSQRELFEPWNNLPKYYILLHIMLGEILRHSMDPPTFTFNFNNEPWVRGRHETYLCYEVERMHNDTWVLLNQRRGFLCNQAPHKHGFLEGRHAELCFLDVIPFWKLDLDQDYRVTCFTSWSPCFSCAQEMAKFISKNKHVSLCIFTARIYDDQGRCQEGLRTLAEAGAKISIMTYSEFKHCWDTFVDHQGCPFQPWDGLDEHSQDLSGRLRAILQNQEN
Method in brief: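 HeLa cells stably expressing Vif and A3G-eYFP, 700 cells/well, incubated overnight at 37 deg C, then exposed to compound overnight at 37 deg C. Inhibition of Vif-mediated degradation read as increased yellow fluorescence (Ex 488/Em 500-530) by laser-scanning cytometry.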

[5] = target: Estrogen receptor (Homo sapiens) (UniProt P03372); test: qHTS assay for small molecule antagonists of estrogen receptor alpha signaling (AID 588513; active means well fitted curve in the direction sought with a large enough effect in the signal ratio, with a control signal flat, not every such curve was filed as active; the % refers to the signal ratio; further: on the % scale 0 is the no-effect control and ±100 the full control effect)
Chain of Estrogen receptor (Homo sapiens) (P03372 whole entry, looked up): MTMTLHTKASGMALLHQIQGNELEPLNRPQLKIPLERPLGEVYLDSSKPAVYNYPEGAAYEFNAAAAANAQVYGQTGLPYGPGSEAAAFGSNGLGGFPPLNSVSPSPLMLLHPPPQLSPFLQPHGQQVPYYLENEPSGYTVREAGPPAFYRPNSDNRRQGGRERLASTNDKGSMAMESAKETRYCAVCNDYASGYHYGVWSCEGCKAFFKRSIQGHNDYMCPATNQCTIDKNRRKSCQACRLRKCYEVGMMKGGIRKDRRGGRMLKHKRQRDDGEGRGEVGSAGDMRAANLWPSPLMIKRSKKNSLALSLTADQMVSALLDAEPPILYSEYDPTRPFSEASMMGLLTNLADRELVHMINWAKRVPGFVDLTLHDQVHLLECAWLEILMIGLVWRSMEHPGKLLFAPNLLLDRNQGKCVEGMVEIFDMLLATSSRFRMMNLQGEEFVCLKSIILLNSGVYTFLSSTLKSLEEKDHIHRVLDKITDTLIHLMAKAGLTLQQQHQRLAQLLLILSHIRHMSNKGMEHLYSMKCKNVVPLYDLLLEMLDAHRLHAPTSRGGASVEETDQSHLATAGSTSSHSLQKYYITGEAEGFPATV
Method in brief: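 ER-alpha-UAS-bla GripTite HEK 293 cells in 2% charcoal/dextran-treated FBS medium; compounds titrated (1:2, duplicate), then stimulated with 0.5 nM 17-beta-estradiol for 18 h at 37C. CCF4 beta-lactamase fluorescence; Hill-fit IC50 and efficacy.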

[6] = target: Estrogen receptor (Homo sapiens) (UniProt P03372); test: qHTS assay for small molecule agonists of estrogen receptor alpha signaling (AID 588514; calls by dose curve;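 further: 0% = vehicle only and 100% = reference agonist; nearly all actives have a fitted effect of over 70% in size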)
Method in brief: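 ER-alpha-UAS-bla GripTite HEK 293 cells in medium with 2% charcoal/dextran-treated FBS were treated with compound titrations at 37 C for 18 hrs; beta-lactamase reporter read by CCF4 fluorescence after 2 hrs at RT.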

[7] = target: Bile acid receptor (Homo sapiens) (UniProt Q96RI1); test: qHTS assay for small molecule antagonists of farnesoid X receptor signaling (AID 588526; calls by dose curve; further: on the % scale 0 is the no-effect control and ±100 the full control effect)
Chain of Bile acid receptor (Homo sapiens) (Q96RI1 whole entry, looked up): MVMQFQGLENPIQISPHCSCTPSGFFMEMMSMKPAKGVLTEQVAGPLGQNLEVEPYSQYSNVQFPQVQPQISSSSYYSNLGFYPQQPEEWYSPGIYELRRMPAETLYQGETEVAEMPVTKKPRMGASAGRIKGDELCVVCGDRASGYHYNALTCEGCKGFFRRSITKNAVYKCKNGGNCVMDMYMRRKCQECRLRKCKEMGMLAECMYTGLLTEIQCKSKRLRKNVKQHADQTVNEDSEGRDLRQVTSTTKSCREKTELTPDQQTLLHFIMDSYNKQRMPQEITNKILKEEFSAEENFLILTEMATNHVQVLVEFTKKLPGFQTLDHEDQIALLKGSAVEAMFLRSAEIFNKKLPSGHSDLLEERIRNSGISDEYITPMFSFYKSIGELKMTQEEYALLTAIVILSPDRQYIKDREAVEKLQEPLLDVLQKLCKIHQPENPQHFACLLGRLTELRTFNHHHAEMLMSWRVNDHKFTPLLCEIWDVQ
Method in brief: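 Concentration-response titrations were fitted to the Hill equation for half-maximal inhibition and maximal response, with data normalised to 50 uM chenodeoxycholic acid and DMSO control wells. Cells: FXR-UAS-bla HEK293T, dialyzed FBS.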

[8] = target: Glucocorticoid receptor (Homo sapiens) (UniProt P04150); test: qHTS assay for small molecule antagonists of glucocorticoid receptor signaling (AID 588533; active means well fitted inhibition curve with a large enough effect in the signal ratio, with a control signal flat, not every such curve was filed as active; the % refers to the signal ratio;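 further: cells stimulated with 2 nM dexamethasone as agonist; on the % scale 0 is the no-effect control and ±100 the full control effect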)
Chain of Glucocorticoid receptor (Homo sapiens) (P04150 whole entry, looked up): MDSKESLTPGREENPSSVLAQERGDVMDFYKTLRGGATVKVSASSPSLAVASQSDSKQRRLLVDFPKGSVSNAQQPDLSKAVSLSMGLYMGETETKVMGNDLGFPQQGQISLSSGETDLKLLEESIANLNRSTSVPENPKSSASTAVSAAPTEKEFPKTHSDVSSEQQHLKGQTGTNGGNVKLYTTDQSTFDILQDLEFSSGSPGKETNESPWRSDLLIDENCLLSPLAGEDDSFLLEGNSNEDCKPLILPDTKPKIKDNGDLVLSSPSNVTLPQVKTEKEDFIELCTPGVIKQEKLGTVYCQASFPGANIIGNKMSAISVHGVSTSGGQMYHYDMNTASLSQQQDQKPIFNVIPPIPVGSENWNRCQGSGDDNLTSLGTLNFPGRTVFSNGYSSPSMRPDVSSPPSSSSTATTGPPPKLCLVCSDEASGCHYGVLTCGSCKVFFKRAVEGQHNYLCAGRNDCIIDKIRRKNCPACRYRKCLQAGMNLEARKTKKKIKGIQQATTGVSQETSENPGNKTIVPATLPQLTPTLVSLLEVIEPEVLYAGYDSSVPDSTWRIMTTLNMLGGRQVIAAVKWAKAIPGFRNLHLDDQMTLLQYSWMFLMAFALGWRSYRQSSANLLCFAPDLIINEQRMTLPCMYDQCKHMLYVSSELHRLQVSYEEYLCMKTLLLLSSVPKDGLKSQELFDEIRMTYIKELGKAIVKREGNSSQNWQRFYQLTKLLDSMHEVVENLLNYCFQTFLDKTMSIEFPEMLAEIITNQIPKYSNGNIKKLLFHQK
Method in brief: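 Antagonist-mode qHTS: compound titrations added to GRE-bla HeLa cells, then dexamethasone 2 nM final; 18 h, 37 C. CCF4 FRET fluorescence normalized to dexamethasone and DMSO; IC50 from Hill fit.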

[9] = target: Peroxisome proliferator-activated receptor delta (Homo sapiens) (UniProt Q03181); test: qHTS assay for small molecule agonists of peroxisome proliferator-activated receptor delta signaling (AID 588534; calls by dose curve;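 further: 0% = DMSO basal wells and 100% = positive control agonist at 10 µM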)
Chain of Peroxisome proliferator-activated receptor delta (Homo sapiens) (Q03181 whole entry, looked up): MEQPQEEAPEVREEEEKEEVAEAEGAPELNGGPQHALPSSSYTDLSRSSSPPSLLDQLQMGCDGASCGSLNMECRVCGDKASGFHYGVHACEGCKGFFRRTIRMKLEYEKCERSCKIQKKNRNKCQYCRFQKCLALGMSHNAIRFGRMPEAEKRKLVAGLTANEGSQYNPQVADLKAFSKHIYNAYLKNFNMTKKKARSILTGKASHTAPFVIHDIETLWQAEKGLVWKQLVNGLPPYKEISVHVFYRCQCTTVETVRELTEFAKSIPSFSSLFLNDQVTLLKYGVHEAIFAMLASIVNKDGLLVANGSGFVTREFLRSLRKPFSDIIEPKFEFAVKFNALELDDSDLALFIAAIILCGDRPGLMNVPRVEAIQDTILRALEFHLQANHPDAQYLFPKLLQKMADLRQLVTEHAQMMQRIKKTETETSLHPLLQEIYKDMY
Method in brief: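 Cell-based beta-lactamase reporter assay run in agonist mode: cells seeded and incubated 5 hrs at 37 C, compounds added and incubated 18 hrs at 37 C. CCF4 dye fluorescence read after 2 hrs at RT; EC50 and efficacy from Hill fits.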

[10] = qHTS assay for small molecule antagonists of peroxisome proliferator-activated receptor delta signaling (AID 588535; active means well fitted inhibition curve with a large enough effect in the signal ratio, with a control signal flat, not every such curve was filed as active; the % refers to the signal ratio;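 on max response: cells co-treated with a PPAR-delta agonist as stimulator during compound exposure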); details: HEK293T PPARd-UAS-bla, beta-lactamase FRET ratio, 18 h; 460 nm channel
Method in brief: (§1)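 GeneBLAzer PPAR-delta-UAS-bla HEK293T cells in medium with 2% charcoal/dextran FBS were preincubated 5 hrs at 37 C, then given compounds, incubated 18 hrs at 37 C, and read by CCF4 beta-lactamase fluorescence; IC50 from Hill fits.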

[11] = target: Peroxisome proliferator-activated receptor delta (Homo sapiens) (UniProt Q03181); test: as above
Method in brief: as §1

[12] = target: Peroxisome proliferator-activated receptor gamma (Homo sapiens) (UniProt P37231); test: qHTS assay for small molecule agonists of peroxisome proliferator-activated receptor gamma signaling (AID 588536; active means well fitted curve in the direction sought with a large enough effect in the signal ratio, with a control signal flat, not every such curve was filed as active; the % refers to the signal ratio;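 further: 0% = DMSO basal wells and 100% = rosiglitazone at 2 µM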)
Chain of Peroxisome proliferator-activated receptor gamma (Homo sapiens) (P37231 whole entry, looked up): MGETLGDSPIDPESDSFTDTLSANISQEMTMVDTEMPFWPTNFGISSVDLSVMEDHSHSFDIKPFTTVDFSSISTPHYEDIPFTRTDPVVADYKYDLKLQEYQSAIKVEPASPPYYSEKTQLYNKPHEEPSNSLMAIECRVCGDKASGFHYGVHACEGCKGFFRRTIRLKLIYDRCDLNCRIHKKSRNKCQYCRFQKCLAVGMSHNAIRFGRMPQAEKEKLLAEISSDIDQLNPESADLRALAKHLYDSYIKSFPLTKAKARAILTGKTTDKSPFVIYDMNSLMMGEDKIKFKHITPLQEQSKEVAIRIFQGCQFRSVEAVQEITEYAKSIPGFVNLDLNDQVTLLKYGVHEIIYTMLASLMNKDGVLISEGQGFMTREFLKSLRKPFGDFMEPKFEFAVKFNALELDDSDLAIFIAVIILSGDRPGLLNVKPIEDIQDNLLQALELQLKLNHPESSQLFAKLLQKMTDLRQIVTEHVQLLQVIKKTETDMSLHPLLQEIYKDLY
Method in brief: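 Ratiometric blue/green fluorescence (405 nm excitation; 460 and 530 nm emission) from CCF4-loaded HEK293 reporter cells serves as signal. Exposure to test compounds lasts 16 h at 37 C in medium containing 1% charcoal/dextran-treated serum.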

[13] = target: Peroxisome proliferator-activated receptor gamma (Homo sapiens) (UniProt P37231); test: qHTS assay for small molecule antagonists of peroxisome proliferator-activated receptor gamma signaling (AID 588537; active means well fitted inhibition curve with a large enough effect in the signal ratio, with a control signal flat, not every such curve was filed as active; the % refers to the signal ratio;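 further: reporter cells co-stimulated with 50 nM rosiglitazone agonist during compound treatment; % of control where 0% means no effect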)
Method in brief: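 PPAR-gamma-UAS-bla HEK293 cells (3000/well, 1% charcoal/dextran-stripped FBS) were preincubated 6-6.5 h at 37 C, given titrated compounds, then stimulated with 50 nM rosiglitazone for 16 h. Beta-lactamase activity was read with CCF4 dye; IC50 came from Hill fits.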

[14] = target: Vitamin D3 receptor (Homo sapiens) (UniProt P11473); test: qHTS assay for small molecule antagonists of vitamin D receptor signaling (AID 588541; calls by dose curve)
Chain of Vitamin D3 receptor (Homo sapiens) (P11473 whole entry, looked up): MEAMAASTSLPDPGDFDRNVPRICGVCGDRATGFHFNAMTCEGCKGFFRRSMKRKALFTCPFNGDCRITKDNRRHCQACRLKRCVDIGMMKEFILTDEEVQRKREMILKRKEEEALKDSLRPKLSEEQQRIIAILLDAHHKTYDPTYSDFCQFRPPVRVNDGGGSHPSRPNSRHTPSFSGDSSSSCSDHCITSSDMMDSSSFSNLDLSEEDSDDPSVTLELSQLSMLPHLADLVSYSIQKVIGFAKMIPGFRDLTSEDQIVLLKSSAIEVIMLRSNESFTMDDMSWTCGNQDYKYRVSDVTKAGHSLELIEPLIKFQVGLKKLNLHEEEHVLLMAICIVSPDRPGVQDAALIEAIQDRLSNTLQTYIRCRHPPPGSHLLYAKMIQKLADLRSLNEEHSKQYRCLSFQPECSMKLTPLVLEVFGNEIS
Method in brief: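 VDR-UAS-bla HEK293T cells (2000/well, 2% charcoal-stripped FBS) were treated with titrated compounds plus 1-alpha,25-dihydroxyvitamin D3 (50 nM or 3 nM final) for 16 h at 37 C. CCF4 beta-lactamase fluorescence was read; Hill fits gave IC50.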

[15] = target: Vitamin D3 receptor (Homo sapiens) (UniProt P11473); test: qHTS assay for small molecule agonists of vitamin D receptor signaling (AID 588543; calls by dose curve;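 further: 0% = DMSO basal and 100% = reference agonist control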)
Method in brief: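 VDR-UAS-bla HEK293T cells, 2000/well, 2% charcoal-stripped FBS; compound titration 16 h at 37 C; CCF4 beta-lactamase ratio read. Normalized to 50 nM 1-alpha,25-dihydroxyvitamin D3 (100%) and DMSO; Hill fit gives EC50, efficacy.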

[16] = qHTS assay for small molecule agonists of retinoid X receptor alpha signaling (AID 588544; calls by dose curve;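 on activation: 0% = DMSO basal wells and 100% = reference agonist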); details: HEK293T RXRa-UAS-bla, beta-lactamase reporter, 18 h; 530 nm emission
[17] = target: Retinoic acid receptor RXR-alpha (Homo sapiens) (UniProt P19793); test: as above
[18] = target: Thyroid hormone receptor beta (Homo sapiens) (UniProt P10828); test: qHTS assay for small molecule agonists of thyroid hormone receptor beta signaling (AID 588545; calls by dose curve)
Chain of Thyroid hormone receptor beta (Homo sapiens) (P10828 whole entry, looked up): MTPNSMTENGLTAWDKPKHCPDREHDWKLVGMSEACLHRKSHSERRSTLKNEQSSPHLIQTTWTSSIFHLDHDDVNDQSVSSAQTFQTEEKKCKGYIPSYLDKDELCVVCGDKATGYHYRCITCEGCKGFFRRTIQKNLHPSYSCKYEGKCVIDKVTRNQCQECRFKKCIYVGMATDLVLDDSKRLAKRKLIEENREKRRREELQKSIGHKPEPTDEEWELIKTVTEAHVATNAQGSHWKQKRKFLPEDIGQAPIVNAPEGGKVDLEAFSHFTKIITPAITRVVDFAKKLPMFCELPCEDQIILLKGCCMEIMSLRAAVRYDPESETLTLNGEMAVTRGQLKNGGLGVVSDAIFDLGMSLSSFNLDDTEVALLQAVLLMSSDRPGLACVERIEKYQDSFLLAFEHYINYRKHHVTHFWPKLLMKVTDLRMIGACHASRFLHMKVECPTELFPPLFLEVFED
Method in brief: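 Agonist activity was read as beta-lactamase CCF4 fluorescence (405 ex, 460/530 em), scaled between DMSO (0%) and 10 nM T3 (100%), then Hill-fitted for EC50 and efficacy. HEK 293 TR-UAS-bla cells in 2% charcoal/dextran FBS medium were exposed 18 h at 37 C.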

[19] = target: Androgen receptor (Homo sapiens) (UniProt P10275); test: qHTS assay for small molecule agonists of androgen receptor signaling (AID 588515; active means well fitted curve in the direction sought with a large enough effect in the signal ratio, with a control signal flat; the % refers to the signal ratio; further: on the % scale 0 is the no-effect control and ±100 the full control effect); details: AR-UAS-bla HEK293, beta-lactamase ratio, agonist 16 h; stronger effect = higher value
Method in brief: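 EC50 and efficacy came from Hill fits of titrations (up to 92 uM) normalized to 30 nM R1881 as 100% and DMSO as 0%. Compound exposure was 16 h at 37 C on AR-UAS-bla HEK293 cells, with a 405/460/530 nm CCF4 fluorescence read.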

[20] = target: Glucocorticoid receptor (Homo sapiens) (UniProt P04150); test: qHTS assay for small molecule agonists of glucocorticoid receptor signaling (AID 588532; active means well fitted curve in the direction sought with a large enough effect in the signal ratio, with a control signal flat; the % refers to the signal ratio;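 further: 100% = dexamethasone at 0.1 µM and 0% = DMSO only wells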); details: HeLa MMTV-bla, beta-lactamase ratio, agonist, 18 h; stronger effect = higher value; percent of dexamethasone control, DMSO zero
Method in brief: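 MMTV-bla HeLa, beta-lactamase reporter; medium with 1% charcoal/dextran-stripped FBS; cpds up to 92 uM, 18 h, 37 C; CCF4 readout 460/530 nm; Hill fit → EC50, efficacy vs 0.1 uM dexamethasone = 100%.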

CC(C)NC(C)Cc1ccc(I)cc1 (configuration not stated)
inactive: outcome [1]

CCCN(CCC)[C@@H]1CCc2ccc(O)cc2C1
inactive: Potency [2] | outcome [1] | Potency [3] | outcome [4]

Cc1ccc(Cl)c(O)c1
inactive: Potency [2]

NC(CP(=O)(O)O)C(=O)O (configuration not stated)
inactive: Potency [2] | outcome [1] | Potency [3]

C#CC1(O)CCC2C3CCC4=CC(=O)CCC4(C)C3CCC21C (configuration not stated)
active: Potency [2] 50.1 µM

CCOC(=O)c1cncn1[C@H](C)c1ccccc1
inactive: Potency [2] | outcome [4]

CCC(=O)OC1CCC2C3CCC4=CC(=O)CC[C@@]4(C)C3CC[C@]12C (some centres not stated)
inactive: Potency [2]

Cc1cc(O)ccc1Cl
inactive: Potency [2] | Potency [5] | outcome [6] | outcome [7] | Potency [8] | outcome [9] | Potency [11] | outcome [12] | Potency [13] | Potency [14] | outcome [15] | Potency [17] | outcome [18]
-6.7%: max response [16]
44.7%: max response [10]

CCCN1CCC[C@H](c2cccc(O)c2)C1
inactive: Potency [2] | outcome [1] | Potency [3]

COC(=O)c1cncn1C(C)c1ccccc1 (configuration not stated)
inactive: Potency [2]

NC(CCP(=O)(O)O)C(=O)O (configuration not stated)
inactive: Potency [2] | outcome [1] | Potency [3]

COc1ccc2c(c[n+](C)c3c4cc5c(cc4ccc23)OCO5)c1OC
inactive: Potency [2]

O=C(O)CCCOc1ccc(Cl)cc1Cl
inactive: Potency [2] | activation [19] -19.7% | Potency [13] | outcome [15] | outcome [18]

C[C@@H](N)Cc1cnc[nH]1
inactive: Potency [2] | outcome [1] | Potency [3] | outcome [4]

NC(N)=NOCCC(N)C(=O)O (configuration not stated)
inactive: Potency [2] | outcome [1] | Potency [3]

CC(Cc1ccc(O)cc1)NCC(O)c1cc(O)cc(O)c1 (configuration not stated)
inactive: Potency [2] | outcome [1] | Potency [3]

CS(=N)(=O)CC[C@H](N)C(=O)O (some centres not stated)
inactive: Potency [2] | outcome [1] | Potency [3]

CNCCc1c[nH]c2ccc(O)cc12
inactive: Potency [2] | outcome [1] | Potency [3] | outcome [4]

NC1CCc2cc(O)c(O)cc2C1 (configuration not stated)
inactive: Potency [2] | outcome [1] | Potency [3]

C#CCOC(=O)C1=CCCN(C)C1
inactive: Potency [2] | outcome [1] | Potency [3] | outcome [4]

NC(=NCCC[C@H](N)C(=O)O)N[N+](=O)[O-]
inactive: Potency [2] | outcome [1] | Potency [3] | outcome [4]

NCCc1c[nH]c2ccc(O)cc12
inactive: Potency [2] | outcome [1] | Potency [3] | outcome [4]

Clc1cnc(Oc2ccc(Oc3ncc(Cl)cc3Cl)cc2)c(Cl)c1
inactive: Potency [2] | outcome [1] | Potency [3] | outcome [7] | activation [20] -2.42% | Potency [8] | outcome [9] | Potency [11] | Potency [13] | Potency [14] | outcome [15]
17%: max response [10]

CCCCCC[C@H]1C(=O)O[C@H](C)[C@H](NC(=O)c2cccc(NC=O)c2O)C(=O)O[C@@H](C)[C@@H]1OC(=O)CC(C)C
inactive: outcome [6] | activation [20] -11.1% | outcome [18]

O=C(O)COc1nc(Cl)c(Cl)cc1Cl
110%: max response [10]
inactive: Potency [5] | outcome [6] | outcome [7] | activation [20] -16% | Potency [8] | Potency [11] | Potency [14] | outcome [18]
